Source: PMC7862700, “An all-to-all approach to the identification of sequence-specific readers for epigenetic DNA modifications on cytosine”

Key:
Test in all cases: DAPPL (digital affinity profiling via proximity ligation, sequencing); 10 mM Tris-HCl pH 7.5, 50 mM NaCl, 1 mM DTT, 4% glycerol, room temperature, 30 min; GST-TFs on glutathione beads, 16-mer random dsDNA library, 0.1% formaldehyde crosslink after washing; high values mean tight binding
Conditions in all cases: protein: recombinant; tags: N-terminal GST; dsDNA, one strand shown
FLI1 = biological target: T1, FLI1 (Homo sapiens, UniProt Q01543 1-452)
T1 sequence: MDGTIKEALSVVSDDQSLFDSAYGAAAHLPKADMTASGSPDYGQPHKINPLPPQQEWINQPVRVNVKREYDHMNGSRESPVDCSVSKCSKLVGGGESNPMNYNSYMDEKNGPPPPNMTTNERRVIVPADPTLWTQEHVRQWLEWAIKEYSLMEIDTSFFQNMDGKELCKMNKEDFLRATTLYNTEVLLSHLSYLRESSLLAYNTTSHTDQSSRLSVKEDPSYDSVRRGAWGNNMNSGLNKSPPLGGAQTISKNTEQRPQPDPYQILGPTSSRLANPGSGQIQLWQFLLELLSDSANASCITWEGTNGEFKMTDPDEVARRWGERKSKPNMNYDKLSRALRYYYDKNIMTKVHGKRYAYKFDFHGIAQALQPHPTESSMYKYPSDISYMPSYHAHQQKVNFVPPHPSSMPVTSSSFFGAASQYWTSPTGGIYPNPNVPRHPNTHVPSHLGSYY
Procedure, shortened: (§1)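 Yeast served to express human transcription factors as GST fusions, which were then captured on glutathione beads and labelled with DNA barcodes. Pooled with a tag-only sample, they were incubated with 200 nmole of a 16-mer random double-stranded DNA library for 30 min at room temperature in Tris/NaCl/DTT/glycerol buffer, washed, crosslinked with 0.1% formaldehyde, ligated by proximity, amplified by PCR and sequenced. Dividing each hexamer's read frequency for a factor by its frequency for the tag-only sample gives the binding signal.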

ELF1 = ELF1 (Homo sapiens, UniProt P32519 1-619)
Procedure, shortened: as §1

SPIB = SPIB (Homo sapiens, UniProt Q01892 1-262)
Procedure, shortened: as §1

ELK4 = biological target: T2, ELK4 (Homo sapiens, UniProt P28324-2 1-405)
T2 sequence: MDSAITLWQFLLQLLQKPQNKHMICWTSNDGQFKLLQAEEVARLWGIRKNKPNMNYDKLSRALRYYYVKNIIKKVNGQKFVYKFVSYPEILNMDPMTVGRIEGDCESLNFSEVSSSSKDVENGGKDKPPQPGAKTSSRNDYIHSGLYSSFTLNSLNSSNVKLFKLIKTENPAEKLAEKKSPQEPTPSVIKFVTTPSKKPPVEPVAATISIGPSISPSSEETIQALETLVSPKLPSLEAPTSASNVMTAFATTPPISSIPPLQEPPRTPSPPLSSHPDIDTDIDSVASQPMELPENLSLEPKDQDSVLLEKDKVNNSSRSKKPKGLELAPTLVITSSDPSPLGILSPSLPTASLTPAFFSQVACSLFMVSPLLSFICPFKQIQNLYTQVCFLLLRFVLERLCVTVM
Procedure, shortened: as §1

ELF3 = biological target: T3, ELF3 (Homo sapiens, UniProt P78545 1-371)
T3 sequence: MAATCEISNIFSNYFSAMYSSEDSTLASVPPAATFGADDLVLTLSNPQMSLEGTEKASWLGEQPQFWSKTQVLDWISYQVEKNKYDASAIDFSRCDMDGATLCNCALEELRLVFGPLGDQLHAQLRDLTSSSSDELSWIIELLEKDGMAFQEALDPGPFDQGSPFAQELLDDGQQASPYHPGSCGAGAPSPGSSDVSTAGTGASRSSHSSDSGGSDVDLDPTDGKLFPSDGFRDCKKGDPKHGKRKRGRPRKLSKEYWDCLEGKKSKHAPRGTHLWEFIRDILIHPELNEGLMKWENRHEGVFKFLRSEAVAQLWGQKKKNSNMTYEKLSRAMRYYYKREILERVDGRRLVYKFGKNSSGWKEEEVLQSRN
Procedure, shortened: as §1

ETV7 = biological target: T4, ETV7 (Homo sapiens, UniProt Q9Y603 1-341)
T4 sequence: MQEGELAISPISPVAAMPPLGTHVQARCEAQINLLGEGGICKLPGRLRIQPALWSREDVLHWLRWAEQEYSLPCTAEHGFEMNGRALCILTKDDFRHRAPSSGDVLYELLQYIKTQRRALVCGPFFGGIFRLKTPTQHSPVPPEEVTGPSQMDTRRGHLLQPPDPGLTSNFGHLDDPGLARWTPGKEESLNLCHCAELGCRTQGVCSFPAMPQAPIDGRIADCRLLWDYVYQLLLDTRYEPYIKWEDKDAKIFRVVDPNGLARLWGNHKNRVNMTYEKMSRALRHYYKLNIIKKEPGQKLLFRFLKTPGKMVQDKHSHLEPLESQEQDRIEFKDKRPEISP
Procedure, shortened: as §1

Chain of ELF1 (P32519 whole entry): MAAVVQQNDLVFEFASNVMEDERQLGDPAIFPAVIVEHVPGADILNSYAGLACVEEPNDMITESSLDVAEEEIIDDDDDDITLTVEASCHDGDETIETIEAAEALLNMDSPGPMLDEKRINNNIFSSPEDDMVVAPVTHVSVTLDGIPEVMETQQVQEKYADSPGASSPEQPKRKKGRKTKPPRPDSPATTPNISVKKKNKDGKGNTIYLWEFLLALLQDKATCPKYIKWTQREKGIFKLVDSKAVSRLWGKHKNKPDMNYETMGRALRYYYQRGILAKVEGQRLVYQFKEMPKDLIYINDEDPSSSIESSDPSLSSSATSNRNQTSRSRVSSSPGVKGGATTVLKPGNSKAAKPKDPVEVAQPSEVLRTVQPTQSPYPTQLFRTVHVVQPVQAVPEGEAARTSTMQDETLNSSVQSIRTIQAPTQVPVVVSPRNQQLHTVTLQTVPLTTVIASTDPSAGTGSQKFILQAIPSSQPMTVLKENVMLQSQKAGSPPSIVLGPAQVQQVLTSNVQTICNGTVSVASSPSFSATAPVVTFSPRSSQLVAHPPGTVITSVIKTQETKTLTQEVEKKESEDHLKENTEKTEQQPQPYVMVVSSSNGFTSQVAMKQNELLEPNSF
Chain of SPIB (Q01892 whole entry): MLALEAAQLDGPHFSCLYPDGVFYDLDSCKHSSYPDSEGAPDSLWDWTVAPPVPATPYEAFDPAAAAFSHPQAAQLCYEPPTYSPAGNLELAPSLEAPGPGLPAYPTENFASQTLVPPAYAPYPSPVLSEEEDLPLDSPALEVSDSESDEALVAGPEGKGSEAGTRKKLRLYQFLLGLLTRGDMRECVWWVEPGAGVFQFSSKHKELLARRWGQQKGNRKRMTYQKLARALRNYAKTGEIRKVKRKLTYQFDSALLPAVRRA

TTGGAT
binding signal (FLI1): 1.02 fold enrichment (6-mer frequency, TF over GST control)
binding signal (ELF1): 1.01 fold enrichment (6-mer frequency, TF over GST control)
binding signal (SPIB): 1.07 fold enrichment (6-mer frequency, TF over GST control)
binding signal (ELK4): 1.04 fold enrichment (6-mer frequency, TF over GST control)
binding signal (ELF3): 1.04 fold enrichment (6-mer frequency, TF over GST control)
binding signal (ETV7): 1.01 fold enrichment (6-mer frequency, TF over GST control)
